Only some compounds are listed: those with a hit (about 3.7% of all), similar ones and a draw of the others.
BoNT F protease – blocks Botulinum neurotoxin F light chain protease; Multiplex microsphere protease cleavage assay, flow cytometry; inhibition, % at 10 µM; 360,000 compounds, 0.22% hits; in the data active = inhibition above about 35%, passing the limit was not always enough; inconclusive = no clear call, values can overlap the other calls
MazF activator – increases E. coli MazEF RNase cleavage of RNA | 350,000 compounds, 0.32% hits | FAM/BHQ RNA-DNA oligo cleavage fluorescence, 5 h | activation, % at 20 µM | AID 504720 | P0AE70; in the data active = activation above about 50%
Target sequence (P0AE70 whole entry, looked up): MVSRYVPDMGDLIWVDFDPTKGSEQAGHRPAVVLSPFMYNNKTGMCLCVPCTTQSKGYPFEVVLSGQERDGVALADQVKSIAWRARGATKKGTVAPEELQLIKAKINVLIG
Anthrax LF prot – blocks Bacillus anthracis lethal factor protease; multiplex microsphere protease cleavage assay, LF; inhibition, % at 10 µM; 360,000 compounds, 0.12% hits; AID 588501
BoNT-A LC inh2 – inhibitors of Botulinum neurotoxin A light chain protease; multiplex microsphere protease substrate cleavage, flow cytometry; inhibition, % at 10 µM; 360,000 compounds, 0.17% hits; AID 588499
Autofluor counter – flagged as autofluorescent in microsphere protease counterscreen; compound autofluorescence counterscreen, microsphere flow cytometry; hits give high values; fluorescence intensity (concentration not given with the values); 360,000 compounds, 3.1% hits; AID 624483; in the data active = fluorescence intensity above about 16000; inconclusive = no clear call, values can overlap the other calls
Of the large screens only hits and unclear results are named; the others gave an inactive call. Rule as the data show it, unless noted: active = inhibition above about 30%; inconclusive = no clear call, values can overlap the other calls; inactive = below that.

Cc1ccc(S(=O)(=O)N2CCC(C(=O)NCCN3CCOCC3)CC2)cc1	none
Cc1c(NC(=O)C(C)OC(=O)CCc2ccccc2)c(=O)n(-c2ccccc2)n1C (configuration not stated)	none
O=C(c1cccnc1)N1CCc2ccccc21	Autofluor counter 20167
O=S(=O)(CC(CN1CCCC1)N1CCCC1)c1ccc2ccccc2c1 (configuration not stated)	Autofluor counter 26003
CCC(CO)Oc1cc(NCc2ccccn2)c2ncn(C(C)C)c2c1 (configuration not stated)	none
CCOC(=O)c1c(-c2ccccc2)nc2c(C)cccn12	none
CSc1nnc(C)c(=O)[nH]1	Autofluor counter 25237
CC(C)Cn1c(NCCO)nc2ccccc21	Autofluor counter 19740
CC(C)(C)C1CCc2onc(C(=O)Nc3cnn(Cc4ccc(F)cc4)c3)c2C1 (configuration not stated)	Autofluor counter 18196
COc1ccc(C(=O)COC(=O)[C@H](C)Nc2ccc(C(F)(F)F)cc2[N+](=O)[O-])cc1	none
Nc1c(C(=O)NCc2ccc(F)cc2)c2nc3ccccc3nc2n1CCCN1CCOCC1	Autofluor counter 23744
N#C/C(=C\c1ccc(O)c([N+](=O)[O-])c1)c1nc2ccccc2s1	none
N#C/C(=C/c1ccco1)c1nc2ccccc2s1	MazF activator 64.7
CCn1nc(C)c(C(=O)Nc2cc(Oc3cc(C)cc(C)c3)cc([N+](=O)[O-])c2)c1C	BoNT-A LC inh2 inconclusive, Autofluor counter 22749
COc1ccc(S(=O)(=O)NCCCCCC(=O)NCCCN2CCOCC2)cc1	Autofluor counter 20933
COc1cc(-c2noc(-c3cccs3)n2)cc(OC)c1OC	BoNT-A LC inh2 inconclusive, Autofluor counter 20254
COc1ccc(NC(=O)Nc2ccc(Br)cn2)cc1OC	Autofluor counter 17621
COc1ccc(/C=C/C(=O)OC(C)CN2CCOCC2)cc1 (configuration not stated)	Autofluor counter 17262
COCCCNC(=O)c1ccc(C(=O)NCCCOC)cc1	Autofluor counter 22526
O=C(CSc1ncccn1)Nc1ccccc1	BoNT-A LC inh2 inconclusive, Autofluor counter 20507
O=C(/C=C/c1ccco1)Nc1sc2c(c1C(=O)O)CCC2	Autofluor counter 16426
CCN=C1SC(CC(=O)NC2CCCCC2)C(=O)N1CC (configuration not stated)	BoNT-A LC inh2 inconclusive, Autofluor counter 20571
O=C(CCCc1ccccc1)NCc1cccnc1	Autofluor counter 24595
O=C(Nc1ccon1)c1ccc2c(c1)OCO2	BoNT-A LC inh2 inconclusive, Autofluor counter 16433
Cc1occc1C(=O)O/N=C(\N)c1ccc(Cl)cc1	BoNT F protease 40.0
COc1ccc(C(=O)NCCc2ccc(C)cc2)cc1OC1CCN(C(C)=O)CC1	none
Cc1ccc(S(=O)(=O)N(C)c2ccc(OC(=O)CN3C(=O)NC4(CCCC4)C3=O)cc2)cc1C	none (no result: BoNT F protease, Anthrax LF prot, BoNT-A LC inh2, Autofluor counter)
CC(CNC(=O)[C@@H](Cc1ccccc1)NC(=O)CC[C@H]1O[C@@H](n2ccc(=O)[nH]c2=O)[C@H](O)[C@@H]1O)c1ccccc1 (some centres not stated)	none (no result: MazF activator)
CCN(CC)c1nc(C=Cc2ccc(N(C)C)cc2)c2nccnc2n1	none
Cc1ccc(-c2nc3cc(N)ccc3o2)cc1	Autofluor counter 23399
COc1ccc(N(C(=O)c2ccn[nH]2)C(C(=O)NC2CCCC2)c2ccc(F)cc2)cc1 (configuration not stated)	none
CNC(=O)c1csc(-c2ccc(C)cc2)n1	Autofluor counter 20516
c1ccc(COCCN2CCN(CCOCc3ccccc3)CC2)cc1	Autofluor counter 16853
COc1cc(C)ccc1S(=O)(=O)NC(=O)C1(C)CCN1C(=O)c1ccc(C2CCCCC2)cc1 (configuration not stated)	none (no result: MazF activator)
CC(C)c1ccc2oc(-c3ccc(N)cc3)nc2c1	Autofluor counter 21916
CC1=C(C(=O)Nc2ccccc2)C(c2ccc(C)cc2)N=C(Nc2nc3ccccc3o2)N1 (configuration not stated)	Autofluor counter 23563
COCCn1c(=S)[nH]c2cc(C(=O)N3CCN(c4ccccc4OC)CC3)ccc2c1=O	BoNT-A LC inh2 inconclusive, Autofluor counter 22207
COc1nc(N(C#N)CC(N)=O)nc(N2CCCC2)n1	Autofluor counter 20491
CCc1nc2c(OCc3ccccc3)cccn2c1N(C)C(=O)C(C)C	none (no result: MazF activator)
Cc1cc2cc(C(c3nnnn3C(C)(C)C)N(Cc3ccco3)CC3CCCO3)c(=O)[nH]c2cc1C (configuration not stated)	none
COc1ccc(CCC(=O)Nc2ccc(Br)cn2)cc1	BoNT-A LC inh2 inconclusive, Autofluor counter 24589
CC(C)(C)c1csc(NC(=O)CSc2nc3ccccc3c(=O)[nH]2)n1	BoNT-A LC inh2 inconclusive, Autofluor counter 19081
CC1CCCN(S(=O)(=O)c2ccc(NC(=O)CN3CCN(C)CC3)cc2)C1 (configuration not stated)	Autofluor counter 16136
CCOc1ccc(-c2c(C#N)c(N)nc3sc(C(=O)c4ccccc4)c(N)c23)cc1	none
CCOC(=O)C1CCCN(C(=O)c2ccc(S(=O)(=O)Nc3ccccc3OC)cc2)C1 (configuration not stated)	none
CCC(=O)N1CCCC1(C)C(=O)Nc1cc(OC)ccc1OC (configuration not stated)	none (no result: MazF activator)
CCOC(=O)CSc1nc2cc(C(=O)N3CCC(C(N)=O)CC3)ccc2c(=O)n1-c1ccccc1	Autofluor counter 21305
C#CCOCCOCCOCCNc1nc(N2CCN(C(=O)[C@H](CC(N)=O)n3cc([C@@H](N)C(C)C)nn3)CC2)nc(N2CCN(C(=O)[C@H](CC(N)=O)n3cc([C@@H](N)C(C)C)nn3)CC2)n1	none
O=C(CN1CCOCC1)N1CCOCC1	none
CC(=O)N1c2ccc(S(=O)(=O)NCC3CCC(C(=O)NCc4ccccc4)CC3)cc2CC1C (configuration not stated)	none
O=C(c1ccco1)N1CCc2ccccc21	none
CC(NC(=O)CSc1nnc(COc2ccccc2)o1)c1ccccc1 (configuration not stated)	none
CCN(CC)CCC(O)(c1ccc2c(c1)OCO2)c1cc(OC)c(OC)c(OC)c1 (configuration not stated)	none
O=C(CN1CCCCC1)N1c2ccccc2CCc2ccccc21	none
O=C(Nc1ccon1)c1ccccc1Cl	none
CSc1nc(-c2ccc(N(C)C)cc2)c(C#N)c(=O)n1C	MazF activator 136
CCOC(=O)Cc1csc(NC(=O)c2ccc(S(=O)(=O)N3CCCCC3)cc2)n1	BoNT-A LC inh2 inconclusive, Autofluor counter 22414
Cc1occc1-c1nnc(SCC(=O)Nc2ccccc2-c2ccccc2)n1C	none
CCCCCC(=O)N1C[C@H](O)[C@@H](n2cc(-c3ccc(F)cc3)nn2)C[C@@H]1c1ccc(OC)cc1	none
CCOC(=O)C1=C(COC(=O)COc2ccccc2C#N)NC(=O)NC1C (configuration not stated)	Autofluor counter inconclusive
Oc1ccc2ccccc2c1C=NNc1ccccn1	none
Oc1ccccc1-c1nc2ccccc2nc1-c1ccccc1	none
CCC1Oc2ccc(C)cc2N(CC(=O)NCC2COc3ccccc3O2)C1=O (configuration not stated)	none
CC[C@]1(C(=O)OC)[C@H]2C(=O)N(C)C(=O)[C@H]2[C@H]2CN=C(SCc3ccc(C)cc3)N21	none
O=C(NCC1CCCO1)c1cccc(Br)c1 (configuration not stated)	BoNT-A LC inh2 inconclusive, Autofluor counter 16290
COc1cccc(C=C(C(C)=O)C(=O)c2ccccc2)c1	none (no result: MazF activator)
COc1cc(/C=C\C(=O)NCc2ccc3[nH]c(C)cc3c2)cc(OC)c1OC	none
